The values that follow come from paper PMC7819943, “Rice protein-binding microarrays: a tool to detect cis-acting elements near promoter regions in rice”.

Over roughly 39,000 sequences, “fluorescence intensity (a.u.)” has its median near 4,300; the highest 2% begin near 39,000. The full list was thinned out, with the highest values kept by preference.

This test deals with T1, OsSMF1 (Oryza sativa, UniProt Q6ZLB0 1-436).
T1 sequence: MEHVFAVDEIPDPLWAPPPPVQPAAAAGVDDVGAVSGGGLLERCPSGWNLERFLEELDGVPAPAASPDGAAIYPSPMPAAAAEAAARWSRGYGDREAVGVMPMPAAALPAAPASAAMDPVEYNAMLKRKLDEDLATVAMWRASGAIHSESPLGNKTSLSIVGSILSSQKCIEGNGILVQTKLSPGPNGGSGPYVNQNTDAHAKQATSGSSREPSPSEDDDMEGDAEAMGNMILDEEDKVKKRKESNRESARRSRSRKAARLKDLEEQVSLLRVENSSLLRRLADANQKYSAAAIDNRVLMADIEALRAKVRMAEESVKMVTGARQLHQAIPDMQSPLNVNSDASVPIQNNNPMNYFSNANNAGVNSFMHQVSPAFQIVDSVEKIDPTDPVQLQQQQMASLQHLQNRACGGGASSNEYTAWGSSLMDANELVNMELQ
The test can be described thus: protein-binding microarray (RPBM); PBS, 2% BSA, 51.3 ng/ul salmon testes DNA, 50 uM zinc acetate, 200 nM TF, 25 C, 1 h; high values mean tight binding. The settings on record: protein: recombinant; tags: N-terminal polyhistidine and DsRed monomer fusion (pET32a); chain copies: 2; label: CyDye5-dUTP incorporated in the synthesized complementary strand; 3' TTTTT single-stranded linker to array surface; dsDNA, one strand shown. Put shortly: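 A custom Agilent array was converted to double-stranded form by primer extension with Cy5-dUTP and blocked with 2% BSA. Protein at 200 nM in PBS with 2% BSA, salmon testes DNA and 50 µM zinc acetate was applied for 1 h at 25 °C, followed by washing. The proteins were polyhistidine–DsRed N-terminal fusions of transcription factors, expressed in E. coli BL21-CodonPlus and Ni–NTA-purified. The binding signal is per-feature fluorescence intensity (arbitrary units) from an Axon 4000B scanner.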
On to “TCAAGGACCTCGTCATCCTCTCAGGTAACACACTTTCCCTCGGAGTCACCTAGTGCAG”, for which the binding signal was 3780 fluorescence intensity (a.u.).

As for “CTTCGCTCTCTTTTCCATTGCAGAGCCCTCACGCTTCCGCCGGAGTCACCTAGTGCAG”, the binding signal is 3570 fluorescence intensity (a.u.).

In the case of “ACGCCGCTAGTTCTTTTCTCCAGAGCAATCTGGTCAGTTCCGGAGTCACCTAGTGCAG”, the binding signal was 59900 fluorescence intensity (a.u.).

For the sequence “TCCTCTTCTCCTCCGCCGCATCAGCAATCTCTCTTTCTACCGGAGTCACCTAGTGCAG”, the binding signal is 4100 fluorescence intensity (a.u.).

Regarding “AGAAGAGGTGATGTATAAAACATGTCACGATTTAATATCTCGGAGTCACCTAGTGCAG”, the binding signal is 4070 fluorescence intensity (a.u.).

Take “GTATATATACACGTATACAAAGTTTATATATGACGTATACCGGAGTCACCTAGTGCAG”: the binding signal was 6040 fluorescence intensity (a.u.).

Take “GTGTTTATATAAGTGTTTGCATATGTACTATGTTTTAATACGGAGTCACCTAGTGCAG”: the binding signal is 3730 fluorescence intensity (a.u.).

As to “AAATAACAAAATTACAAGTTTAACATAAATATGTAATCACCGGAGTCACCTAGTGCAG”, the binding signal is 21200 fluorescence intensity (a.u.).

As to “GATATGATTATTTATTTCTTTAAATGAAAATCATGTGTAACGGAGTCACCTAGTGCAG”, the binding signal is 32500 fluorescence intensity (a.u.).

In the case of “TATAAATTAATATGTAGTATATCACTTCATAAGTTTAAATCGGAGTCACCTAGTGCAG”, the binding signal was 39300 fluorescence intensity (a.u.).

Consider “ATAACCTAATATAAAGTTCGCTCATATGAAAATTTAAACTCGGAGTCACCTAGTGCAG”, for which the binding signal is 51600 fluorescence intensity (a.u.).

“TTAATACGTATGAATATATAAAGTTTATATATGCATGTACCGGAGTCACCTAGTGCAG”: the binding signal is 63000 fluorescence intensity (a.u.).

“AATTATCATAAAACAACATATTTAAACCATGGTAACATAACGGAGTCACCTAGTGCAG”: the binding signal is 6200 fluorescence intensity (a.u.).

Turning to “ATCTTGATATCTGCAACATAAAATGTAACATCAGATTTAACGGAGTCACCTAGTGCAG”, the binding signal was 39500 fluorescence intensity (a.u.).

Take “TTATTATGAAAATATATTTAATTATTGATTTGATGAAACTCGGAGTCACCTAGTGCAG”: the binding signal is 21300 fluorescence intensity (a.u.).

In the case of “AAGAAGTACGTCATATATTCAGTTTTATGTATTATTTTATCGGAGTCACCTAGTGCAG”, the binding signal was 3310 fluorescence intensity (a.u.).

As for “AACATAATGTTTTAACTTAAACCTTAATAATGAAATTTCTCGGAGTCACCTAGTGCAG”, the binding signal was 3670 fluorescence intensity (a.u.).

Take “TTCGACACAGTCATACGTGAGTCGGATGGAGTTAGGTCTGCGGAGTCACCTAGTGCAG”: the binding signal is 4150 fluorescence intensity (a.u.).

For “CTCCTCCCATGCGCCGCCACGTAGGATCGCGCGATCAGATCGGAGTCACCTAGTGCAG”, the binding signal was 10300 fluorescence intensity (a.u.).

Take “AACACGAAAATGAAAGGGAGGGGCTTTCCTTAGCGATTAACGGAGTCACCTAGTGCAG”: the binding signal was 3830 fluorescence intensity (a.u.).

Take “TGTAAACTTTTATGATCATTTAGGAGCTCTGGACAGTAATCGGAGTCACCTAGTGCAG”: the binding signal is 18200 fluorescence intensity (a.u.).

Consider “ATGCCATTGATTCAATAGTGAATCATCGTTCTTTCTGGATCGGAGTCACCTAGTGCAG”, for which the binding signal was 3550 fluorescence intensity (a.u.).

Take “GTATCAAAACATATTCAATCATAGATTTAATGAAAACTAACGGAGTCACCTAGTGCAG”: the binding signal was 3360 fluorescence intensity (a.u.).

Take “AGGTAATGTATCATAAAACTATAGATTTAACACTAAATTTCGGAGTCACCTAGTGCAG”: the binding signal was 53000 fluorescence intensity (a.u.).

As to “CTATAATTTAAACATGTAAAGTTTACGTGTATATAAATTTCGGAGTCACCTAGTGCAG”, the binding signal was 3160 fluorescence intensity (a.u.).

“AAGTTATACTTAAAGTATTATAAATAATAAAGTAAGTCACCGGAGTCACCTAGTGCAG”: the binding signal was 34100 fluorescence intensity (a.u.).

As for “AAATGGATGATAAGTATAATTACTTAGAGCAAGTTTAATACGGAGTCACCTAGTGCAG”, the binding signal was 65500 fluorescence intensity (a.u.).

Turning to “TTTATTATTAGTTTACGTTTAATACTTCTAATTAGTATAACGGAGTCACCTAGTGCAG”, the binding signal was 3240 fluorescence intensity (a.u.).

For “TAGCCAGGAGGGAGGTGGCAAAACAGAATGATGGGAGGGACGGAGTCACCTAGTGCAG”, the binding signal is 3220 fluorescence intensity (a.u.).

As to “AAACCCAATCCAGTTAGGAATAGAACATTAGATATCCAACCGGAGTCACCTAGTGCAG”, the binding signal is 3940 fluorescence intensity (a.u.).

As to “ATCAAAATAGATTAAAGTTTAGTTTTAACGAAACTAGTTTCGGAGTCACCTAGTGCAG”, the binding signal was 3180 fluorescence intensity (a.u.).

As for “TGCGATTTTAGACGATTATCGTGCGATTATCACGGTTATCCGGAGTCACCTAGTGCAG”, the binding signal was 3360 fluorescence intensity (a.u.).

On to “TTGGAGTCCGTGCTGCAGCTGGCTACAGATCTGTAGCCCGCGGAGTCACCTAGTGCAG”, for which the binding signal was 37600 fluorescence intensity (a.u.).

Turning to “TTACAGGATTATATATCATGTTTATCTATTCGTCTTACTACGGAGTCACCTAGTGCAG”, the binding signal was 39500 fluorescence intensity (a.u.).

For the sequence “GCGCGTTGCTGCTGACTCCGGAGCAAAATCGAGCGAGCGCCGGAGTCACCTAGTGCAG”, the binding signal was 3360 fluorescence intensity (a.u.).

Regarding “GCATGTAGCTATGCAGCCATCCACGTCACTCCTTGCGTACCGGAGTCACCTAGTGCAG”, the binding signal is 31800 fluorescence intensity (a.u.).

Take “GCGTACGGCTGCCTAATGCAGAGCCTGACGTGGCGAGCTGCGGAGTCACCTAGTGCAG”: the binding signal was 17400 fluorescence intensity (a.u.).

Consider “TGGGTGAGAGTTTGAACCCGAACATATGACACATCTATGTCGGAGTCACCTAGTGCAG”, for which the binding signal was 3270 fluorescence intensity (a.u.).

As to “TTAGTGTCTGCATTGGATATGAGTCACGGGTTCTTGGTTACGGAGTCACCTAGTGCAG”, the binding signal is 12600 fluorescence intensity (a.u.).

For “TCGTGCTACAGATCTATAGCACACTACTCTTCTCTCTCTTCGGAGTCACCTAGTGCAG”, the binding signal is 3370 fluorescence intensity (a.u.).

As for “CGGTCGGTCCATCGCCCTCCGTCCCCATCCCCACCGTCACCGGAGTCACCTAGTGCAG”, the binding signal was 41900 fluorescence intensity (a.u.).

“CAAGTACCCAACCCGCGTCGTCATCGTCGTCTTCCTACTTCGGAGTCACCTAGTGCAG”: the binding signal is 5510 fluorescence intensity (a.u.).
